Measurements as given in PubChem BioAssay AID1347043 (National Center for Advancing Translational Sciences (NCATS), 2019).
In all, about 76,000 compounds went through this assay and about 1,900 (2.5%) were called active. A call without a number means that no potency is given here. Not shown: some 5% with an inconclusive outcome. The sample holds actives, similar compounds and a random draw of the others, so the mix is not that of the screen. The call rests on the fitted dose curve; in most records, active means well fitted inhibition curve with a large enough effect; inconclusive means small, poorly fitted or top-dose-only effect; inactive means flat fitted curve, though single readings scatter.

biological target: Luciferin 4-monooxygenase (Photinus pyralis) (UniProt P08659); experiment: Firefly luciferase inhibition profiling of diverse chemical library using quantitative high-throughput screening; further: nearly all actives have a fitted effect of over 65% in size; conditions: purified P. pyralis luciferase, luminescence, biochemical; series mostly up to 115 µM
How it was run: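 Purified P. pyralis luciferase (10nM final) in 50mM Tris acetate pH 7.5, 10mM Mg acetate, 0.01% Tween-20, 0.05% BSA with 10uM D-luciferin and 10uM ATP. Compounds titrated qHTS. Luminescence imaged on CCD.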
Potency means the concentration at half of the fitted maximal effect.

Luciferin 4-monooxygenase (Photinus pyralis), sequence (P08659 whole entry, looked up): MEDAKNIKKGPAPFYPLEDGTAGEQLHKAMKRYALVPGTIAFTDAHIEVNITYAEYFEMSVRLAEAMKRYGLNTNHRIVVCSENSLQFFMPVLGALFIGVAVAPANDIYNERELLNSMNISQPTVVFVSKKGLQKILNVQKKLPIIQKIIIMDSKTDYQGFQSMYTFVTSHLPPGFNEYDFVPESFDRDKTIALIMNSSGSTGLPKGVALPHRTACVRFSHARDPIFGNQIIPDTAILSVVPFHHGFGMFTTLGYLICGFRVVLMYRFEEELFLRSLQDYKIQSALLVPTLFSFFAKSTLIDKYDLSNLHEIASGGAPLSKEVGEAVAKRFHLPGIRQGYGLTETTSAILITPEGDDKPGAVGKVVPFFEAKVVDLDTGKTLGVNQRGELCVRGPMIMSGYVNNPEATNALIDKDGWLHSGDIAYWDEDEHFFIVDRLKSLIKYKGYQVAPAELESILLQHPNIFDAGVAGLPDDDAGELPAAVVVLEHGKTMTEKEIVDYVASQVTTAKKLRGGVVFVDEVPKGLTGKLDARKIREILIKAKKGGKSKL

Row | SMILES | Potency
1 | Cc1ccc(C(=O)N2CC(N(Cc3cccnc3)CC(C)C)C2)s1 | inactive
2 | Cc1nn(CCC#N)c(C)c1[C@@H]1C=C[C@@H](NS(=O)(=O)c2ccccc2)C1 | inactive
3 | O=C(c1ccc2nc(-c3ccc(F)cc3)cn2c1)N1CCSCC1 | inactive
4 | CCN1c2cc(C(=O)Nc3ccc(F)c(Cl)c3)ccc2C(=O)N2CCCCC21 (configuration not stated) | inactive
5 | CCN1c2cc(C(=O)NC3CCN(Cc4ccccc4)CC3)ccc2C(=O)N2CCCCC21 (configuration not stated) | inactive
6 | CN(C)C(C(=O)N1CCC(OCc2cccnc2)CC1)c1cccc(F)c1 (configuration not stated) | inactive
7 | O=C(c1ccc(-c2ccc(N3CCCCC3)nc2)cc1)N1CCOCC1 | 35.5 µM (active)
8 | COc1ccc(C(=O)N2CCC(N3CC(OC)C34CCOCC4)CC2)c(OC)c1 (configuration not stated) | inactive
9 | N#Cc1ccc(CN2CCc3nc(C(=O)N4CCOCC4)oc3CC2)cc1 | inactive
10 | CCN1c2cc(C(=O)Nc3ccccc3)ccc2C(=O)N2CCCC21 (configuration not stated) | inactive
11 | COc1ccc(CNC(=O)C[C@@H]2CCNC[C@@H]2Cc2cc(-c3ccc(C(C)(C)C)cc3)on2)cc1OC | inactive
12 | Cc1ccc2nc(CO[C@H]3CN(C4CCOCC4)C[C@H]3F)[nH]c2c1 | inactive
13 | CN(CCNC(=O)CCc1cc2ccccc2[nH]c1=O)C1CCCCC1 | inactive
14 | CC(c1cccc(-c2cnc(C(=O)O)cn2)c1)N1CCCC1 (configuration not stated) | inactive
15 | Cc1ccc2cc(CN3CCN(CC(N)=O)CC3)c(-c3cccs3)nc2c1 | 12.6 µM (active)
16 | Cc1ccc(C(=O)N2CCC(c3nn(-c4ccccc4)c(=O)[nH]3)CC2)cc1 | inactive
17 | CC1(c2noc(C3CCOCC3)n2)CCN(Cc2ccc(OCC(N)=O)cc2)CC1 | inactive
18 | Oc1ccc(-c2ccc(-c3nc(CCc4ccccc4)no3)cn2)cc1 | inactive
19 | COc1nccc(N2CCC(CC(=O)NCc3ccc(F)cc3Cl)CC2)n1 | inactive
20 | O=C(Cn1nc(-c2ccccc2)n(-c2ccccc2)c1=O)N1C[C@@H]2C[C@H]1CN2 | inactive
21 | COc1ccc(CN2CCc3nn(CC4CC4)c(=O)n3CC2)cc1 | inactive
22 | Cc1ccc(C(=O)Nc2ccc3c(N4CCCCC4)ncnc3c2)s1 | 22.4 µM (active)
23 | CCCCNC(=O)C1CCN(C(=O)c2nnn3c2COC(c2ccc(C)cc2)C3)CC1 (configuration not stated) | 28.2 µM (active)
24 | Cc1cc(C(=O)N2CC[C@H](NC(=O)c3cnccn3)C[C@H]2C(=O)N[C@H](Cc2ccccc2)C(N)=O)n(C)n1 | inactive
25 | Cc1cc(C)cc(C(=O)NC2CCN(c3cc(-c4cccs4)[nH]n3)C2)c1 (configuration not stated) | inactive
26 | COc1ccc(-c2nccc3c(=O)cc(N(C)c4ccccc4)oc23)cn1 | inactive

Row | SMILES | Potency
27 | CCc1noc(-c2cccn3c(CNC(=O)c4ccncc4)nnc23)n1 | inactive
28 | Cc1cccnc1C(=O)N[C@@H]1CN(c2ncccn2)C[C@H]1CO | inactive
29 | Clc1ccc2oc([C@H]3CCN(Cc4ccccc4)C3)nc2c1 | 20 µM (active)
30 | COc1ccc(CN2C(=O)CO[C@H](c3ccc(NC(=O)c4ccccc4OC)cc3)[C@H]2CO)cc1 | inactive
31 | CCn1ncc(N2CCC(NC(=O)C(C)c3ccccc3)CC2)cc1=O (configuration not stated) | inactive
32 | Fc1ccc(CNC[C@H]2Cn3c(-c4ccc5c(c4)OCCO5)cnc3CO2)cc1 | inactive
33 | C[C@H]1CN(C(=O)Nc2cc(F)cc(F)c2)C[C@@H]1c1nc(-c2ccncc2)no1 | inactive
34 | Cc1cccc(CN2CCc3nc(C(=O)Nc4ccc(Cl)cc4)oc3CC2)c1 | inactive
35 | Cc1ccc(-c2nc(C(=O)N(C)Cc3ccccc3)no2)cc1 | 10 µM (active)
36 | CC(=O)N(C1CC1)C1CCOC2(CCN(C(=O)CCc3ccccc3)CC2)C1 (configuration not stated) | inactive
37 | COc1cccc(-c2nc(N3CCOCC3)cc3c2CN(CC2CC2)C3=O)c1 | inactive
38 | CCN1c2cc(C(=O)Nc3ccc(OC)c(F)c3)ccc2C(=O)N2CCCCC21 (configuration not stated) | inactive
39 | CCCN1C(=O)Cc2cc(C(=O)NC3CC3)ccc21 | inactive
40 | CN(C)C(=O)CC(O)c1cc2n(n1)CCN(C(=O)Cc1ccsc1)C2 (configuration not stated) | inactive
41 | CC(C)Oc1ccc(CNC(=O)C2Cn3cccc3C(=O)N2Cc2cccnc2)cc1 (configuration not stated) | inactive
42 | O=C(Nc1ccc(F)cc1)[C@@H]1C[C@@H](c2ccc(F)cc2)N([S+](=O)([O-])c2ccccc2)C1 | inactive
43 | CCN1c2cc(C(=O)Nc3ccc(F)c(C)c3)ccc2C(=O)N2CCCCC21 (configuration not stated) | inactive
44 | O=C(Nc1ccccc1)N1CCN2C(=O)N(Cc3ccc(F)cc3)C[C@H]2C1 | 50.1 µM (active)
45 | COc1ccc(-c2noc([C@@H]3CCCN3C(=O)CCCc3ccccc3)n2)cc1OC | inactive
46 | O=[N+]([O-])c1cccc(-c2noc([C@@H]3C[C@@H](O)CN3Cc3cccnc3)n2)c1 | inactive
47 | Fc1ccccc1CN1CCNc2cc(Nc3cccnc3)ncc2C1 | 50.1 µM (active)
48 | CCCNc1cc(N2CCC(CCC(=O)Nc3ccc(C)cc3)CC2)ncn1 | 28.2 µM (active)
49 | CCOC(=O)C1CCN(C(=O)c2cccc3c2CCN3C(=O)Nc2ccccc2)CC1 | 5.62 µM (active)
50 | Fc1ccc2oc([C@H]3CCN(C4CCOCC4)C3)nc2c1 | inactive
51 | NC(=O)c1cccc(-c2ncc3c(n2)OCCN(Cc2ccccc2)C3=O)c1 | inactive
52 | O=C(Cc1cccc(Cl)c1)N1CCC([C@@H]2CNC[C@H]2CO)CC1 | inactive
